Measurements published in PubChem BioAssay AID1159580 (chemical genetic matrix, 2015).
“And” between values parts separate entries of the source, which are not always exact repeats. Equal values may be shown once. In all, about 5,500 compounds went through this assay and about 2,000 (36%) were called active. Not shown: some 18% with an inconclusive outcome. Cut-off read from the data, not from the text of the source: active = normalized growth mostly below about 0.91 (no sharp cut-off); inconclusive = no clear call, values can overlap the other calls; inactive = mostly above about 0.92. Some of the results follow.

Assay: chemical genetic growth profiling, strain panel (AID 1159580);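 note: tested at 20 µM; growth read once vehicle control cultures reached saturation at 30 °C; 1 = growth at the plate median or of vehicle wells; lower values mean less growth of the strain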
Conditions: S. cerevisiae deletion strains, growth OD

Measured: normalized growth

COc1cc(NS(=O)(=O)c2ccc(N)cc2)ncn1
inactive: locus YAL013W, strain DEP1, hits give low values 0.998 | locus YAL021C, strain ccr4, hits give low values 0.988 | locus YAL026C, strain drs2, hits give low values 0.978 | locus YAL030W, strain snc1, hits give low values 0.999 | locus YBL061C, strain skt5, hits give low values 0.987 | locus YBR009C, strain hhf1, hits give low values 0.996 | locus YBR021W, strain FUR4, hits give low values 1 | locus YBR023C, strain chs3, hits give low values 0.983 | locus YBR171W, strain sec66, hits give low values 0.968 | locus YBR229C, strain ROT2, hits give low values 0.955 | locus YBR231C, strain swc5, hits give low values 0.979 | locus YBR279W, strain paf1, hits give low values 0.964 | locus YCL011C, strain gbp2, hits give low values 0.968 | locus YCL016C, strain dcc1, hits give low values 0.981 | locus YCL029C, strain bik1, hits give low values 0.977 | locus YCL061C, strain MRC1, hits give low values 0.979 | locus YCL069W, strain vba3, hits give low values 0.98 | locus YCR088W, strain abp1, hits give low values 0.97 | locus YDL005C, strain med2, hits give low values 0.978 | locus YDL035C, strain GPR1, hits give low values 0.993 | locus YDL040C, strain nat1, hits give low values 0.969 | locus YDL074C, strain BRE1, hits give low values 0.966 | locus YDL101C, strain DUN1, hits give low values 0.979 | locus YDL134C, strain PPH21, hits give low values 1.01 | locus YDL185W, strain tfp1, hits give low values 0.983 | locus YDL192W, strain arf1, hits give low values 0.978 | locus YDR001C, strain nth1, hits give low values 0.973 | locus YDR069C, strain doa4, hits give low values 1.03 | locus YDR101C, strain arx1, hits give low values 0.972 | locus YDR137W, strain rgp1, hits give low values 0.991 | locus YDR159W, strain sac3, hits give low values 0.916 | locus YDR162C, strain NBP2, hits give low values 0.995 | locus YDR195W, strain ref2 0.918 | locus YDR297W, strain sur2, hits give low values 1 | locus YDR318W, strain mcm21, hits give low values 0.988 | locus YDR334W, strain swr1, hits give low values 0.948 | locus YDR335W, strain msn5, hits give low values 0.971 | locus YDR388W, hits give low values 0.979 | locus YDR392W, strain spt3, hits give low values 0.982 | locus YDR502C, strain sam2, hits give low values 0.984 | locus YEL003W, strain gim4, hits give low values 1 | locus YEL037C, strain rad23, hits give low values 0.999 | locus YEL061C, strain CIN8 (second series), hits give low values 0.96 | locus YEL061C, strain CIN8, hits give low values 0.982 | locus YER015W, strain faa2, hits give low values 0.984 | locus YER016W, strain bim1, hits give low values 0.992 | locus YER110C, hits give low values 0.973 | locus YER111C, strain swi4, hits give low values 0.968 | locus YER155C, strain BEM2 (second series), hits give low values 0.975 | locus YER155C, strain BEM2, hits give low values 1 | locus YER167W, strain BCK2, hits give low values 0.992 | locus YFR010W, strain ubp6, hits give low values 0.97 | locus YGL078C, strain dbp3, hits give low values 0.977 | locus YGL086W, strain mad1, hits give low values 0.981 | locus YGL167C, strain pmr1, hits give low values 0.981 | locus YGL173C, strain kem1, hits give low values 0.993 | locus YGL227W, strain vid30, hits give low values 0.959 | locus YGL240W, strain doc1, hits give low values 0.958 | locus YGL248W, strain PDE1, hits give low values 0.978 | locus YGL253W, strain hxk2, hits give low values 0.979 | locus YGR078C, strain PAC10, hits give low values 0.977 | locus YGR135W, strain pre9, hits give low values 0.999 | locus YGR252W, strain gcn5, hits give low values 0.987 | locus YHR013C, strain ard1, hits give low values 0.986 | locus YHR027C, strain rpn1, hits give low values 0.983 | locus YHR030C, strain SLT2, hits give low values 0.997 and 0.991 | locus YHR079C, strain IRE1 (second series), hits give low values 0.99 | locus YHR079C, strain IRE1, hits give low values 0.97 | locus YHR094C, strain hxt1, hits give low values 0.987 | locus YHR129C, strain ARP1, hits give low values 0.995 | locus YHR142W, strain chs7, hits give low values 0.968 | locus YHR200W, strain rpn10, hits give low values 0.982 | locus YIL066C, strain RNR3, hits give low values 0.976 | locus YIL073C, strain SPO22, hits give low values 1.02 | locus YIL125W, strain kgd1, hits give low values 0.982 | locus YIR030C, strain dcg1, hits give low values 0.974 | locus YJL092W, strain hpr5, hits give low values 0.98 | locus YJL095W, strain BCK1 (second series), hits give low values 0.976 | locus YJL095W, strain BCK1, hits give low values 0.989 and 0.983 | locus YJL115W, strain asf1, hits give low values 0.964 | locus YJL129C, strain trk1, hits give low values 0.963 | locus YJL134W, strain LCB3, hits give low values 0.992 | locus YJL154C, strain vps35, hits give low values 0.971 | locus YJL164C, strain tpk1, hits give low values 1 | locus YJL166W, strain qcr8, hits give low values 0.982 | locus YJL168C, strain set2, hits give low values 0.985 | locus YJL187C, strain SWE1 (second series), hits give low values 0.962 | locus YJL187C, strain SWE1, hits give low values 0.981 | locus YJR043C, strain POL32, hits give low values 0.994 | locus YJR066W, strain TOR1, hits give low values 0.943
